Laboratory results: PMC11062922 (Nature Chemical Biology, 2023)
pEC50, pKd: −log10 of the molar value.

Key:
[1] = system: AURKB; settings: compound concentrations:3nM, 10nM, 30nM, 100nM, 300nM, 1000nM, 3000nM, 30000nM,R2:0.99833060468955204,slope:0.90064720888108796,EC50 Standard Error, by the legend:Standard error of the EC50 estimation as provided by the drc package.
[2] = system: BCR; settings: compound concentrations:3nM, 10nM, 30nM, 100nM, 300nM, 1000nM, 3000nM, 30000nM,R2:0.97560136182595103,slope:1.05645406378656,EC50 Standard Error, by the legend:Standard error of the EC50 estimation as provided by the drc package.
[3] = system: BMP2K; settings: compound concentrations:3nM, 10nM, 30nM, 100nM, 300nM, 1000nM, 3000nM, 30000nM,R2:0.98755156955359502,slope:1.4167647234137799,EC50 Standard Error, by the legend:Standard error of the EC50 estimation as provided by the drc package.
[4] = system: BMPR2; settings: compound concentrations:3nM, 10nM, 30nM, 100nM, 300nM, 1000nM, 3000nM, 30000nM,R2:0.93324573239730002,slope:2.2231806087315,EC50 Standard Error, by the legend:Standard error of the EC50 estimation as provided by the drc package.
[5] = system: CCNH; settings: compound concentrations:3nM, 10nM, 30nM, 100nM, 300nM, 1000nM, 3000nM, 30000nM,R2:0.984368608654974,slope:1.5961170242536,EC50 Standard Error, by the legend:Standard error of the EC50 estimation as provided by the drc package.
[6] = system: CHEK1; settings: compound concentrations:3nM, 10nM, 30nM, 100nM, 300nM, 1000nM, 3000nM, 30000nM,R2:0.99154934454702504,slope:1.2455496028398201,EC50 Standard Error, by the legend:Standard error of the EC50 estimation as provided by the drc package.
[7] = system: EPHA1; settings: compound concentrations:3nM, 10nM, 30nM, 100nM, 300nM, 1000nM, 3000nM, 30000nM,R2:0.96586410409124401,slope:0.42399886433003398,EC50 Standard Error, by the legend:Standard error of the EC50 estimation as provided by the drc package.
[8] = system: EPHA7; settings: compound concentrations:3nM, 10nM, 30nM, 100nM, 300nM, 1000nM, 3000nM, 30000nM,R2:0.88780253900259998,slope:1.37394463734268,EC50 Standard Error, by the legend:Standard error of the EC50 estimation as provided by the drc package.
[9] = system: FER; settings: compound concentrations:3nM, 10nM, 30nM, 100nM, 300nM, 1000nM, 3000nM, 30000nM,R2:0.99765697857562097,slope:1.03588430141815,EC50 Standard Error, by the legend:Standard error of the EC50 estimation as provided by the drc package.
[10] = system: FLT3; settings: compound concentrations:3nM, 10nM, 30nM, 100nM, 300nM, 1000nM, 3000nM, 30000nM,R2:0.96575906270431899,slope:1.4210084972678201,EC50 Standard Error, by the legend:Standard error of the EC50 estimation as provided by the drc package.
[11] = system: FLT4; settings: compound concentrations:3nM, 10nM, 30nM, 100nM, 300nM, 1000nM, 3000nM, 30000nM,R2:0.97672359479992199,slope:1.0836870062150401,EC50 Standard Error, by the legend:Standard error of the EC50 estimation as provided by the drc package.
[12] = system: INCENP; settings: compound concentrations:3nM, 10nM, 30nM, 100nM, 300nM, 1000nM, 3000nM, 30000nM,R2:0.98280014886482903,slope:1.1847745210473,EC50 Standard Error, by the legend:Standard error of the EC50 estimation as provided by the drc package.
[13] = system: IRAK4; settings: compound concentrations:3nM, 10nM, 30nM, 100nM, 300nM, 1000nM, 3000nM, 30000nM,R2:0.93116388715812703,slope:1.4824347437463801,EC50 Standard Error, by the legend:Standard error of the EC50 estimation as provided by the drc package.
[14] = system: MAP3K11; settings: compound concentrations:3nM, 10nM, 30nM, 100nM, 300nM, 1000nM, 3000nM, 30000nM,R2:0.99429213742215306,slope:0.76505348781975802,EC50 Standard Error, by the legend:Standard error of the EC50 estimation as provided by the drc package.
[15] = system: MAP4K2; settings: compound concentrations:3nM, 10nM, 30nM, 100nM, 300nM, 1000nM, 3000nM, 30000nM,R2:0.97693743702181501,slope:1.5044165115380901,EC50 Standard Error, by the legend:Standard error of the EC50 estimation as provided by the drc package.
[16] = system: MARK2; settings: compound concentrations:3nM, 10nM, 30nM, 100nM, 300nM, 1000nM, 3000nM, 30000nM,R2:0.98471401601648001,slope:1.6013857186590299,EC50 Standard Error, by the legend:Standard error of the EC50 estimation as provided by the drc package.
[17] = system: MARK3; settings: compound concentrations:3nM, 10nM, 30nM, 100nM, 300nM, 1000nM, 3000nM, 30000nM,R2:0.98601648224136496,slope:1.5139039229536799,EC50 Standard Error, by the legend:Standard error of the EC50 estimation as provided by the drc package.
[18] = system: MARK4; settings: compound concentrations:3nM, 10nM, 30nM, 100nM, 300nM, 1000nM, 3000nM, 30000nM,R2:0.98999073963654005,slope:9.1146195696381707,EC50 Standard Error, by the legend:Standard error of the EC50 estimation as provided by the drc package.
[19] = system: NEK1; settings: compound concentrations:3nM, 10nM, 30nM, 100nM, 300nM, 1000nM, 3000nM, 30000nM,R2:0.97961263644427599,slope:0.99029629152452003,EC50 Standard Error, by the legend:Standard error of the EC50 estimation as provided by the drc package.
[20] = system: NUAK1; settings: compound concentrations:3nM, 10nM, 30nM, 100nM, 300nM, 1000nM, 3000nM, 30000nM,R2:0.91267183430565202,slope:2.53834648929845,EC50 Standard Error, by the legend:Standard error of the EC50 estimation as provided by the drc package.

Substance: TAK659
- pEC50 [1]: 6.79
- pKd ([1]; read-out: apparent Kd): 7.06
- pEC50 [2]: 5.99
- pKd ([2]; read-out: apparent Kd): 6.28
- pEC50 [3]: 6.27
- pKd ([3]; read-out: apparent Kd): 6.34
- pEC50 [4]: 6.49
- pKd ([4]; read-out: apparent Kd): 6.59
- pEC50 [5]: 5.76
- pKd ([5]; read-out: apparent Kd): 5.80
- pEC50 [6]: 6.83
- pKd ([6]; read-out: apparent Kd): 6.88
- pEC50 [7]: 5.54
- pKd ([7]; read-out: apparent Kd): 6.00
- pEC50 [8]: 6.09
- pKd ([8]; read-out: apparent Kd): 6.21
- pEC50 [9]: 6.50
- pKd ([9]; read-out: apparent Kd): 6.70
- pEC50 [10]: 6.30
- pKd ([10]; read-out: apparent Kd): 6.50
- pEC50 [11]: 6.25
- pKd ([11]; read-out: apparent Kd): 6.51
- pEC50 [12]: 6.83
- pKd ([12]; read-out: apparent Kd): 6.83
- pEC50 [13]: 6.14
- pKd ([13]; read-out: apparent Kd): 6.17
- pEC50 [14]: 5.04
- pKd ([14]; read-out: apparent Kd): 5.14
- pEC50 [15]: 6.23
- pKd ([15]; read-out: apparent Kd): 6.34
- pEC50 [16]: 6.08
- pKd ([16]; read-out: apparent Kd): 6.12
- pEC50 [17]: 6.17
- pKd ([17]; read-out: apparent Kd): 6.17
- pEC50 [18]: 5.98
- pKd ([18]; read-out: apparent Kd): 5.98
- pEC50 [19]: 6.23
- pKd ([19]; read-out: apparent Kd): 6.28
- pEC50 [20]: 5.99
- pKd ([20]; read-out: apparent Kd): 6.51
